Experiment [1] has as its target Thioredoxin reductase 1, cytoplasmic (Rattus norvegicus) (UniProt O89049). Kind of experiment: qHTS Assay for Inhibitors of Mammalian Selenoprotein Thioredoxin Reductase 1 (TrxR1) (AID 488773). Note: nearly all actives have a fitted effect of over 40% in size. Note: potency is the fitted concentration of half-maximal effect. The settings on record: Potency: inhibition. The method, boiled down:
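Inhibition is scored from the loss of NADPH fluorescence between first and last reads of an 8-min kinetic run. Selenite (400 uM) was the substrate, added after 15 min compound preincubation at room temperature.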
(In general: qHTS replaces the single test concentration by a dilution series.)

The target in experiment [2] is Flap endonuclease 1 (Homo sapiens) (UniProt P39748). Kind of experiment: qHTS Validation Assay for the Inhibitors of Human Flap endonuclease 1 (FEN1) (AID 488816). Put shortly:
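Steps: add FEN1 (10 nM reagent) or buffer only; pin compounds; hold 15 min at room temperature; start with substrate, 50 nM final; read at 0 and 15 min; correct, normalize and fit a four-parameter Hill curve.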

Experiment [3] deals with M-phase phosphoprotein 8 (Homo sapiens) (UniProt Q99549). In words: qHTS Validation Assay for Inhibitors for MPP8 Chromodomain Interactions with Methylated Histone Tails (AID 488949). Note: nearly all actives have a fitted effect of over 55% in size. Note: potency is the fitted concentration of half-maximal effect. Put shortly: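 MPP8 (50 nM) was pre-bound to 50 nM biotinylated H3(1-18)K9me3 peptide in PBS pH 7.4 with 0.01% Tween-20. Compounds were then added for 30 min at room temperature, and complex disruption was read by AlphaScreen with streptavidin donor and nickel-chelate acceptor beads.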

Experiment [4] concerns the target Chromobox protein homolog 1 (Homo sapiens) (UniProt P83916). In words: qHTS Validation Assay for Inhibitors of HP1-beta Chromodomain Interactions with Methylated Histone Tails (AID 488953). Note: nearly all actives have a fitted effect of over 50% in size. Note: potency is the fitted concentration of half-maximal effect. Put shortly: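 Compounds pinned into a preassembled complex of HP1-beta and trimethyl-K9 histone H3(1-18) biotin peptide (50 nM each; PBS pH 7.4, 0.01% Tween-20). After 30 min, bead-based AlphaScreen detection followed.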

For experiment [5], the target named is Methanococcus maripaludis chaperonin (MmCpn) (UniProt Q6LX38). Kind of experiment: High-Throughput Screening for Modulators of Cytosolic Chaperonin Activity: MmCpn Primary Screen (AID 488978).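 Note: 50 nM MmCpn enzyme hydrolysing 30 µM ATP at 37 °C.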 Put shortly: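 MmCpn at 50 nM final was preincubated 5 min at RT with compound. ATP was then added at 30 uM final for 10 min at 37 C. ADP formed was detected by Transcreener HTRF (665/590 nm).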

The target of experiment [6] is Transient receptor potential cation channel subfamily V member 1 (Homo sapiens) (UniProt Q8NER1). In words: HTS Assay for Compounds that Act as Enhancers of the Vanilloid Receptor 1 (AID 488979). Put shortly: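 TRPV1-expressing cells loaded with Fluo-8 calcium dye; compounds added and calcium influx read kinetically for 3 min (agonist phase), then capsaicin at EC20 added and read 2 min more for enhancement. Fluorescence ex 480/em 520 nm.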

Experiment [7] deals with Thyrotropin receptor (Homo sapiens) (UniProt P16473). In words: qHTS Assay for Antagonists of the Thyroid Stimulating Hormone Receptor (AID 488980). Note: series mostly up to about 58 µM. Put shortly:
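TSHR-transfected HEK293 cells (2000/well) in HEPES-buffered HBSS with 70 uM RO 20-1724 were stimulated with 4 nM TSH (EC80, final) in the presence of compound. cAMP was measured by HTRF competition after lysis and 30 min at RT.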

In experiment [8] the target is D(1A) dopamine receptor (Homo sapiens) (UniProt P21728). In words: HTS Assay for Allosteric Agonists of the Human D1 Dopamine Receptor: Primary Screen for Agonists (AID 488981). Put shortly:
(§1)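 Tetracycline-induced HEK293 T-REx cells force-coupled to calcium signalling were incubated overnight at 30 C and dye-loaded at room temperature. Calcium flux over 180 s after compound addition flagged agonists; a further 180 s read after EC20 dopamine flagged potentiators.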

Experiment [9] has the same target. In words: HTS Assay for Allosteric Agonists of the Human D1 Dopamine Receptor: Primary Screen for Potentiators (AID 488982). Put shortly: as §1
Experiment [10] has the same target. In words: HTS Assay for Allosteric Agonists of the Human D1 Dopamine Receptor: Primary Screen for Antagonists (AID 488983).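 Note: calcium flux response to an EC80 dopamine challenge measured with no-wash dye; nearly all actives have a fitted effect of over 65% in size.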 Put shortly:
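In this primary screen, compounds are applied to calcium-dye-loaded HEK293 T-REx cells with force-coupled D1 expression induced overnight at 30 C. An EC80 of dopamine follows the 180 s compound phase, and calcium is monitored for a further 180 s.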

Inconclusive results are not listed. Some structures have more than one record in an assay (separate samples or runs), and their calls can disagree. Calls of active or inactive are those of the source. Calls come from the whole dose curve; as a rule, active = well fitted curve in the direction sought with a large enough effect; inconclusive = small, poorly fitted or top-dose-only effect, or another doubt; inactive = no such curve, though single readings can be large; an effect the other way counts as inactive or inconclusive.

Flap endonuclease 1 (Homo sapiens), sequence (P39748 whole entry, looked up): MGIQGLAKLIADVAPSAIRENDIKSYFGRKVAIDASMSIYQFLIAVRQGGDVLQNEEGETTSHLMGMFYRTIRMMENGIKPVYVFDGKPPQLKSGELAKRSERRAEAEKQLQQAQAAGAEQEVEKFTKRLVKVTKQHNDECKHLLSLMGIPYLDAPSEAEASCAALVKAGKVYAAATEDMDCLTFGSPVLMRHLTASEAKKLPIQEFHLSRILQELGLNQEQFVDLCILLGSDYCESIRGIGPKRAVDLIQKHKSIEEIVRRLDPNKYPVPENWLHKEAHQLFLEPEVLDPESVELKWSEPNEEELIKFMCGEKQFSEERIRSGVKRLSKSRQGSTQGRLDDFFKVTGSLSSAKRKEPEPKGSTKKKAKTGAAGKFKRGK
Transient receptor potential cation channel subfamily V member 1 (Homo sapiens), sequence (Q8NER1 whole entry, looked up): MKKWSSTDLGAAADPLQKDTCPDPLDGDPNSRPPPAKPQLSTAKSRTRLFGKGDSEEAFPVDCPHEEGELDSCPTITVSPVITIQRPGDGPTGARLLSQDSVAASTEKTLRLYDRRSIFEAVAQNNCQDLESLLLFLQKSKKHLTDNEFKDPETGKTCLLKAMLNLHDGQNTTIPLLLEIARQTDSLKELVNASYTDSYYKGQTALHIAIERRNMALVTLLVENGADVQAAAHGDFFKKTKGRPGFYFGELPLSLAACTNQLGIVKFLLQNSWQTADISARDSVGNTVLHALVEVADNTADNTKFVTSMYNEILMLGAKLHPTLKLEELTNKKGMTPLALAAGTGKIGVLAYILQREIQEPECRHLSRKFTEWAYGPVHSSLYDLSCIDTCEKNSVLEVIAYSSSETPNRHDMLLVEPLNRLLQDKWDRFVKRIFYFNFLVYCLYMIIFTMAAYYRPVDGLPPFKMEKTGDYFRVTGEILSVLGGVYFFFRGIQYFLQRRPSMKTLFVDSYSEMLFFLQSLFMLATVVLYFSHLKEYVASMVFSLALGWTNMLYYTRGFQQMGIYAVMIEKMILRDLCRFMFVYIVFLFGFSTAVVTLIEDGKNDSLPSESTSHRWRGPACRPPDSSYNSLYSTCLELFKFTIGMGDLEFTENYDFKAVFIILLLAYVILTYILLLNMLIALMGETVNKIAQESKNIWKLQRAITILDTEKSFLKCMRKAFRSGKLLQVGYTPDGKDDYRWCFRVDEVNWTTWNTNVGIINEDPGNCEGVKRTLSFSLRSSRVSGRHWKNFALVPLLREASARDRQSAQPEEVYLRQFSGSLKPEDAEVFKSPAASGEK
Methanococcus maripaludis chaperonin (MmCpn), sequence (Q6LX38 1-543): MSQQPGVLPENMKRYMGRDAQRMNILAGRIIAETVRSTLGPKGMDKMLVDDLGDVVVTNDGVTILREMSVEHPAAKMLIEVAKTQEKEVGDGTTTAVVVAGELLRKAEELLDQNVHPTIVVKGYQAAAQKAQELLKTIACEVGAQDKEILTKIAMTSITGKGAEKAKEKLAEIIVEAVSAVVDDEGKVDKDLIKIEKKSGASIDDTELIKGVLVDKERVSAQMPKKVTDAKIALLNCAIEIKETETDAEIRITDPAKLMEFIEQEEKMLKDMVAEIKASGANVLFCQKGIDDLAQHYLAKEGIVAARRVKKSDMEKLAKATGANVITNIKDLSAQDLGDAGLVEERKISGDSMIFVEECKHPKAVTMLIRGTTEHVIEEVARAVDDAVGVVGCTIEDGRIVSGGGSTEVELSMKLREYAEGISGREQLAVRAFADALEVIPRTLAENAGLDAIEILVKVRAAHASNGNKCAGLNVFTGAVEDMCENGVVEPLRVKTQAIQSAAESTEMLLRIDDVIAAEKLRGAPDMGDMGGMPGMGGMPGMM
D(1A) dopamine receptor (Homo sapiens), sequence (P21728 whole entry, looked up): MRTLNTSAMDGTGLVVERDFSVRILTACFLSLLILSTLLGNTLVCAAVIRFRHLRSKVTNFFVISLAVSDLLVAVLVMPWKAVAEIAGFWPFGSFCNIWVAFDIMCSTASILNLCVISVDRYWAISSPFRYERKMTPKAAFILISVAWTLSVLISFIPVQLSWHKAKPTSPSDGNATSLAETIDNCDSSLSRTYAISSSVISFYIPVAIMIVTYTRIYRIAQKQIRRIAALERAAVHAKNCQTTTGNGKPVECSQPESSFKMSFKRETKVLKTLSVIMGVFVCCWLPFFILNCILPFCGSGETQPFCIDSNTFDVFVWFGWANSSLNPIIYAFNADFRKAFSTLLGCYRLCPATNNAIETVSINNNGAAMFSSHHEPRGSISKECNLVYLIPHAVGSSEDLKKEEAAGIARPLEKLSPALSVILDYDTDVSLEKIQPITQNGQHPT
M-phase phosphoprotein 8 (Homo sapiens), sequence (Q99549 whole entry, looked up): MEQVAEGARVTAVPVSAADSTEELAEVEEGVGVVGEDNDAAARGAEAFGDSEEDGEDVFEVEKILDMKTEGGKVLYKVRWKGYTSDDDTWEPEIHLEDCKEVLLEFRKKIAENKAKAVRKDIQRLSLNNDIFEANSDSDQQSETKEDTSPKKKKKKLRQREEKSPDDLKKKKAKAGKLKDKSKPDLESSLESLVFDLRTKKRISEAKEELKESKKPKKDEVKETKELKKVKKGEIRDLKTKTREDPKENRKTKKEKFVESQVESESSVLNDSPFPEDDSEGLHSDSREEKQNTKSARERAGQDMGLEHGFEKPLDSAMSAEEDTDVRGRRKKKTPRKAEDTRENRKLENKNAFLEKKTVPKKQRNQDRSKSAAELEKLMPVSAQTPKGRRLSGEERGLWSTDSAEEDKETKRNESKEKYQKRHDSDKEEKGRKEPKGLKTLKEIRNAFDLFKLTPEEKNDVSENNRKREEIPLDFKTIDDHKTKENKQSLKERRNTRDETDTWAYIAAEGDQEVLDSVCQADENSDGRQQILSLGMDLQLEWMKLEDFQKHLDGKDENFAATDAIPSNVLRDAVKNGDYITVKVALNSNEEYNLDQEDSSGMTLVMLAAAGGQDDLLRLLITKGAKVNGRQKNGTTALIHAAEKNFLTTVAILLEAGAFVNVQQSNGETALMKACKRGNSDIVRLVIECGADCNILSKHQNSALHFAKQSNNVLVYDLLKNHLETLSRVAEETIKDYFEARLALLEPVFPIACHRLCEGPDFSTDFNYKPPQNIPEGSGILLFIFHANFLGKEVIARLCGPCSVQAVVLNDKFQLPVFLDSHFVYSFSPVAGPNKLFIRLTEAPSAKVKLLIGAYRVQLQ
Thyrotropin receptor (Homo sapiens), sequence (P16473 whole entry, looked up): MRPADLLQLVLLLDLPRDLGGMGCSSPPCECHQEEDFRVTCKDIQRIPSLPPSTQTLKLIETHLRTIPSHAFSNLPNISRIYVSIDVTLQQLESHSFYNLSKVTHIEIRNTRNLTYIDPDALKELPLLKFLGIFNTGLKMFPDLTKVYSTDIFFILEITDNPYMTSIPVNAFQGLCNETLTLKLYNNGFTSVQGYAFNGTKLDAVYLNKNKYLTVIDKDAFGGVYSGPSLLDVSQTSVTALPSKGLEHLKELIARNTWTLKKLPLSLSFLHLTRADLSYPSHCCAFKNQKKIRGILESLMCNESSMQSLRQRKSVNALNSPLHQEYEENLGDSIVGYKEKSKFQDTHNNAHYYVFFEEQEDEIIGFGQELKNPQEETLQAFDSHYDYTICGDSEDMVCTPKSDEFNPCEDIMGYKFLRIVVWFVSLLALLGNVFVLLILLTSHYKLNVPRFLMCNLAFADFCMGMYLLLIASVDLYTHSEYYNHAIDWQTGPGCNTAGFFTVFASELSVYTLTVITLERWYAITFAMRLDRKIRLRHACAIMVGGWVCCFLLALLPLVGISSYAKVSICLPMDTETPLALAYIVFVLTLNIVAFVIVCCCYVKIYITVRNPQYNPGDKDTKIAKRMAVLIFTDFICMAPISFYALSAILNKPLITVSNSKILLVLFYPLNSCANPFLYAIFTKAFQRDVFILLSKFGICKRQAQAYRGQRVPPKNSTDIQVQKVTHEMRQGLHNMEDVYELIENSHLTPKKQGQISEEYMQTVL
Chromobox protein homolog 1 (Homo sapiens), sequence (P83916 whole entry, looked up): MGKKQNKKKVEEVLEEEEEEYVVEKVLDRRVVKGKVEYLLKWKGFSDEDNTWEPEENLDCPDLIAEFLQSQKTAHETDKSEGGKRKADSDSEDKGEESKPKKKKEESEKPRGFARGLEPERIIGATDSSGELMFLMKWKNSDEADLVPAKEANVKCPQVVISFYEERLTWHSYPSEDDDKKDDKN
Thioredoxin reductase 1, cytoplasmic (Rattus norvegicus), sequence (O89049 whole entry, looked up): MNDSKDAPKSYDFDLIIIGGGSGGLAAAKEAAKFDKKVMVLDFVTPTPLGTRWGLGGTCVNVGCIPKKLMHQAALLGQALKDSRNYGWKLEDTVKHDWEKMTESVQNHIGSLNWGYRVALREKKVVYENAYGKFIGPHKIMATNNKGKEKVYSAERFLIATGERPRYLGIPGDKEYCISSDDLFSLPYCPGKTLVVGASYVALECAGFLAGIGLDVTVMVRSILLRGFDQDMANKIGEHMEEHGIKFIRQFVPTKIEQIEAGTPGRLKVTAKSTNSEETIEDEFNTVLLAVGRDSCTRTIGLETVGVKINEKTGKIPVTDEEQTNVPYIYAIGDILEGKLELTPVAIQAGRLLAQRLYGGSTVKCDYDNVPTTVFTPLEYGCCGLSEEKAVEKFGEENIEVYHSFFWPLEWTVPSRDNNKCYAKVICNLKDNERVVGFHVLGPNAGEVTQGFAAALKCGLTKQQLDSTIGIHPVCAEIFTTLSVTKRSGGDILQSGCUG

Regarding `COC(=O)[C@H]1[C@H]2C[C@@H]3c4[nH]c5cc(OC)ccc5c4CCN3C[C@H]2C[C@@H](OC(=O)c2cc(OC)c(OC)c(OC)c2)[C@@H]1OC`, the Potency entry in experiment [1], in experiment [2], in [8], in experiment [9] and in experiment [10] was “inactive” each time. Moreover, the Potency in experiment [3] was 20 µM (active); in [4], 39.8 µM (active). Moreover, the molecule was classed as inactive in experiment [5], in experiment [6] and in experiment [7].
In the case of `CN(C)C(=O)Oc1cccc([N+](C)(C)C)c1`, the Potency entry in experiment [1], in experiment [2], in experiment [3], in experiment [4], in experiment [8] and in experiment [9] was “inactive” throughout. Besides, the Potency entry in experiment [10] is “inactive”. The molecule was classed as inactive in experiment [5], in [6] and in [7].
With `COc1cc2c(cc1OC)-c1cc(=Nc3c(C)cc(C)cc3C)n(C)c(=O)n1CC2`, the Potency result in experiment [1], in [2], in experiment [8] and in experiment [9] was “inactive” each time. Besides, the Potency was 39.8 µM (active) and inactive in experiment [3]; 35.5 µM (active) in experiment [4]. Also, the molecule was called inactive in [5], in experiment [6] and in [7].
Turning to `CCCCCN(CCCCC)C(=O)C(CCC(=O)O)NC(=O)c1ccc(Cl)c(Cl)c1` (centres undefined), the Potency entry in experiment [1], in experiment [2], in experiment [3], in [4] and in experiment [10] was “inactive” each time. Further, the outcome in [5], in experiment [6] and in experiment [7] was inactive.
As for `CCCOc1ccccc1-c1nc2n[nH]nc2c(=O)[nH]1`, the Potency result in experiment [1], in experiment [2], in experiment [3], in experiment [4], in experiment [8] and in experiment [9] was “inactive” in each case. For the same molecule, in [10], the Potency result is “inactive”. Besides, the result in [5], in experiment [6] and in [7] was inactive.
Take `C=CCc1ccccc1OCC(O)CNC(C)C` (centres undefined): the Potency entry in experiment [1], in experiment [2], in experiment [3], in [4], in [8] and in experiment [9] was “inactive” each time. Also, in [10], the Potency entry was “inactive”. Moreover, the outcome in experiment [5], in [6] and in [7] was inactive.
For the molecule `Cc1ccc(Cl)c(Nc2ccccc2C(=O)O)c1Cl`, the Potency entry in [1], in experiment [2], in experiment [3], in experiment [4], in experiment [8] and in [9] was “inactive” each time. The Potency result in experiment [10] is “inactive”. The molecule was classed as inactive in experiment [5], in experiment [6] and in [7].
Regarding `O=C(O)CP(=O)(O)O`, the Potency entry in experiment [1], in [2], in [3], in [4], in experiment [8] and in [9] was “inactive” in each case. Further, in experiment [10], the Potency result is “inactive”. The molecule was called inactive in experiment [5], in experiment [6] and in experiment [7].
In the case of `O=C(O)CCCCCCCC(=O)O`, the Potency result in [1], in experiment [2], in experiment [3], in experiment [4], in [8] and in experiment [9] was “inactive” each time. Further, in [10], the Potency result was “inactive”. Besides, the result in experiment [5], in [6] and in experiment [7] was inactive.
With `O=C(O)CN(CCOCCOCCN(CC(=O)O)CC(=O)O)CC(=O)O`, the Potency result in experiment [1], in experiment [2], in [3], in [4], in [8] and in [9] was “inactive” each time. Also, the Potency entry in experiment [10] was “inactive”. Besides, the result in experiment [5], in experiment [6] and in experiment [7] was inactive.
For the molecule `CCN1CCc2nc(N)oc2CC1`, the Potency in experiment [1] is 29.9 µM (active). For the same molecule, the Potency entry in [2], in experiment [3], in [4], in [8], in experiment [9] and in experiment [10] was “inactive” throughout. The molecule was classed as inactive in [5], in [6] and in experiment [7].
As to `N[C@@H](COP(=O)(O)O)C(=O)O`, the Potency result in [1], in experiment [2], in experiment [3], in experiment [4], in [8] and in [9] was “inactive” throughout. The Potency entry in experiment [10] was “inactive”. Besides, the molecule was classed as inactive in experiment [5], in experiment [6] and in experiment [7].
As for `CCN1CCC[C@H]1CNC(=O)c1c(O)c(Cl)cc(Cl)c1OC`, the Potency entry in experiment [1], in experiment [2], in experiment [3], in [4], in experiment [8] and in [9] was “inactive” each time. The Potency entry in experiment [10] is “inactive”. Moreover, the call in experiment [5], in [6] and in experiment [7] was inactive.
For the molecule `COc1ccc(CCN(C)CCCC(C#N)(c2cc(OC)c(OC)c(OC)c2)C(C)C)cc1OC` (centres undefined), the Potency result in experiment [1], in experiment [2], in experiment [3], in experiment [4], in [8] and in [9] was “inactive” in each case. Besides, the Potency entry in experiment [10] is “inactive”. Further, the result in experiment [5], in [6] and in [7] was inactive.
`CC(C)NNC(=O)c1ccncc1`: the Potency entry in experiment [1], in [2], in experiment [3], in experiment [4], in [8] and in experiment [9] was “inactive” throughout. Further, the Potency result in experiment [10] was “inactive”. The molecule was called inactive in experiment [5], in [6] and in experiment [7].
On to `CCN(CC)CCNC(=O)c1cc(S(C)(=O)=O)ccc1OC`, for which the Potency result in experiment [1], in [2], in [3], in experiment [4], in experiment [8] and in [9] was “inactive” in each case. In experiment [10], the Potency entry was “inactive”. Further, the call in [5], in experiment [6] and in [7] was inactive.
With `CC(=O)OC(C)C[N+](C)(C)C` (centres undefined), the Potency result in experiment [1], in experiment [2], in [3], in [4], in [8] and in [9] was “inactive” each time. For the same molecule, the Potency result in experiment [10] is “inactive”. Also, the molecule was classed as inactive in [5], in experiment [6] and in experiment [7].
`NC(N)=NC(=O)Cc1c(Cl)cccc1Cl`: the Potency entry in experiment [1], in experiment [2], in [3], in [4], in [8] and in [9] was “inactive” in each case. The call in experiment [5], in experiment [6] and in experiment [7] was inactive.
As to `CC1=NS(=O)(=O)c2cc(Cl)ccc2N1`, the Potency result in [1], in [2], in experiment [3], in experiment [4], in [8] and in experiment [10] was “inactive” each time. Besides, the molecule was called inactive in [5], in experiment [6] and in experiment [7].
For `CNC1(C)C2CCC(C2)C1(C)C` (centres undefined), the Potency result in experiment [1], in experiment [2], in [3], in experiment [4], in [8] and in [9] was “inactive” throughout. The Potency result in experiment [10] is “inactive”. For the same molecule, the outcome in [5], in experiment [6] and in [7] was inactive.
Turning to `CNCCC(Oc1ccccc1OC)c1ccccc1` (centres undefined), the Potency entry in experiment [1], in experiment [2], in [3], in [4], in [8] and in [9] was “inactive” each time. The call in [5], in [6] and in experiment [7] was inactive.
Regarding `CCN(Cc1ccncc1)C(=O)C(CO)c1ccccc1` (centres undefined), the Potency result in experiment [1], in experiment [2], in experiment [3], in experiment [4], in [8] and in experiment [9] was “inactive” each time. Also, the Potency entry in [10] is “inactive”. Moreover, the molecule was called inactive in experiment [5], in [6] and in experiment [7].

Values taken from PubChem BioAssay (NCATS).
